DT40 TDP1 CPT – qHTS for Inhibitors of human tyrosyl-DNA phosphodiesterase 1 (TDP1): qHTS in cells in presence of CPT; chicken DT40 Tdp1-/-;hTDP1 cells + 20 nM CPT, ATP luminescence, 48 h; Potency, µM (series often up to 46.2 µM), without a hit: top-dose activity change, negative = growth inhibition, hits mostly inhibitors; hit rate 12% among 420,000; also: potency is read from the fitted curve at half-maximal effect; % is scaled to controls: 0 for no effect and ±100 for the full control effect; nearly all actives have a fitted effect of over 55% in size
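Cell growth measured by CellTiter-Glo luminescence after a minimum 48 h, 37 C compound exposure with 20 nM CPT in Tdp1-knockout DT40 cells stably expressing hTDP1, seeded 400/well; qHTS titration format.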
IL1B secr inh – qHTS for Inhibitors of Inflammasome Signaling: IL-1-beta AlphaLISA Primary Screen; hit rate 4.7% among 360,000; activity change, % at 57.5 µM; THP-1 LPS/ATP IL-1B secretion, AlphaLISA, 16 h; hits give low values; in the data active = activity change below about -50%; inconclusive = mostly about -30% to -49%; also: % is scaled to controls: 0 for no effect and ±100 for the full control effect
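Secreted IL-1B measured by AlphaLISA bead assay after 16 h compound exposure of THP-1 cells; compounds (final up to 57.5 uM) added 1 h before LPS (250 ng/mL) and ATP (1.25 mM) stimulation; lower signal means less secretion.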
SW480 rereplic – A quantitative high throughput screen for small molecules that induce DNA re-replication in SW480 colon adenocarcinoma cells; Potency, µM (series often up to 46.1 µM), inactives show at the highest dose re-replication activation, usual class: activators; hit rate 1.8% among 340,000; SW480 DNA re-replication, Hoechst DNA content imaging, 48 h; also: potency is read from the fitted curve at half-maximal effect; % of control where 0% means no effect; nearly all actives have a fitted effect of over 55% in size
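First, 250 cells per well were seeded. Next, compound or vehicle (23 nL) was pinned in, plates sat 48 hr at 37 C. Finally Hoechst was added for 40 min before fluorescence scanning.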
DT40 TDP1 no CPT – qHTS for Inhibitors of human tyrosyl-DNA phosphodiesterase 1 (TDP1): qHTS in cells in absence of CPT; DT40 Tdp1-/- hTDP1 cells, no CPT, ATP luminescence, 48 h; Potency, µM (highest dose often 46.2 µM), for the others: top-dose activity change, negative = growth inhibition, actives largely listed as inhibitors; hit rate 15% among 420,000; also: potency is read from the fitted curve at half-maximal effect; % is scaled to controls: 0 for no effect and ±100 for the full control effect; nearly all actives have a fitted effect of over 55% in size
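Luminescent ATP content (CellTiter-Glo) served as the growth readout. Knockout chicken DT40 cells expressing human TDP1 were exposed to compounds without camptothecin for a minimum 48 hr at 37 °C.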
BCR signal inh – qHTS Assay to Find Inhibitors of Chronic Active B-Cell Receptor Signaling | Potency, µM (top dose mostly 46.1 µM), without a hit: at the top dose activity change, negative = inhibition, hits mostly inhibitors | ABC-DLBCL IkBa-CBG/CBR reporter, luminescence ratio, 4 h | hit rate 0.05% among 340,000 | AID 493014, 2011; active = well fitted inhibition curve with a large enough effect in the signal ratio, with a control signal flat, not every such curve was filed as active; inconclusive = small, poorly fitted or top-dose-only effect, or effect the other way, or a change in a side signal; the % refers to the signal ratio;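 also: potency is read from the fitted curve at half-maximal effect; plate controls were basal doxycycline-induced cells for no effect and cells given 10 µM MG132 for full effect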
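Cell line TMD8 (human ABC DLBCL), stably expressing tet-inducible CBG68-IkBa fusion and CBR; IMDM/0.5% FBS; cpd up to 46 uM; dox induction, 4 h, 37C/5% CO2; dual luminescence; green/red ratio; MG132 control.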
MCF10A rerep – A quantitative high throughput screen for small molecules that induce DNA re-replication in MCF 10a normal breast cells | MCF 10A DNA re-replication, Hoechst nuclear intensity, 48 h | Potency, µM (series often up to 46.1 µM), for inactives: at the top dose activity, positive = re-replication, actives largely listed as activators | hit rate 2.9% among 350,000; also: potency is read from the fitted curve at half-maximal effect; % of control where 0% means no effect; nearly all actives have a fitted effect of over 50% in size
* = called active by the depositor; ? = inconclusive; . = no result shown. Shown are actives, neighbours in structure and some others; about 19% of the full set was active somewhere. Unless noted, calls follow the shape of the dose curve; as a rule, active = well fitted curve in the direction sought with a large enough effect; inconclusive = small, poorly fitted or top-dose-only effect, or another doubt; inactive = no such curve, though single readings can be large; an effect the other way counts as inactive or inconclusive.

SMILES	DT40 TDP1 CPT	IL1B secr inh	SW480 rereplic	DT40 TDP1 no CPT	BCR signal inh	MCF10A rerep
COc1ccc(OC)c(N(CC(=O)NCC2CCCO2)S(=O)(=O)c2ccccc2)c1 (configuration not stated)	-1.3%	10.0	-17.2%	?	0.6%	1.0%
O=C(/C=C/[C@H]1O[C@@H](n2ccc(=O)[nH]c2=O)[C@H](O)[C@@H]1O)NCCCc1ccccc1	-2.1%	-4.5	.	10.4%	.	.
O=C(CNC(=O)C1COc2ccccc2O1)Nc1ccc(F)c(F)c1 (configuration not stated)	-34.1%	25.5	-4.8%	-12.1%	0.7%	0.7%
CCc1nnc(NC(=O)c2ccc(S(=O)(=O)N(C)Cc3ccccc3)cc2)o1	16.4µM*	43.6	2.59µM*	20.6µM*	2.2%	-1.2%
O=C(O)c1ccc(-c2ccc(/C=c3/sc4nc5ccccc5n4c3=O)o2)cc1Cl	-1.2%	11.9	-5.7%	?	?	1.6%
C[C@H](CO)N1C[C@H](C)[C@@H](CN(C)Cc2ccc(Cl)c(Cl)c2)OCc2cnnn2CCCC1=O	?	19.7	.	?	.	.
Cc1ccc(-c2nn(-c3cccc(F)c3)cc2CN2CCN(c3ccccn3)CC2)o1	?	-1.8	?	23.1µM*	9.0%	?
Cc1ccc(C(=O)c2c(N)c(C(=O)Nc3ccccc3Cl)c3ccccn23)cc1	-21.5%	.	.	-8.2%	.	.
COc1cccc(CNC(=O)C(NS(=O)(=O)c2ccc3c(c2)CCN3C(C)=O)C(C)C)c1 (configuration not stated)	13.3%	-16.6	3.1%	?	1.9%	3.0%
CCCCC1=CC2=CC(=O)C(C)(OC(=O)CC)C(=O)C2=CN1CCc1ccc(Br)cc1 (configuration not stated)	?	21.9	-1.0%	?	-0.2%	9.4%
CC(C)N1C/C(=C/c2cccnc2)C(=O)/C(=C/c2cccnc2)C1	1.64µM*	-104.1*	?	1.64µM*	?	1.16µM*
Nc1ccc2c(c1)C(=NO)c1cc([N+](=O)[O-])ccc1-2	0.581µM*	-73.4*	10.3µM*	2.06µM*	.	11.0%
Cc1ccc(CSC2=Nc3ccccc3C3=NC(CCC(=O)N4CCN(c5ccccc5)CC4)C(=O)N23)cc1 (configuration not stated)	20.6µM*	.	.	20.6µM*	.	.
COc1ccc(Oc2ncc3nc(-c4cccs4)c(=O)n(C)c3n2)cc1	2.2%	.	.	-2.3%	.	.
O=C(Nc1ccccc1F)Nc1ccc([N+](=O)[O-])cc1Cl	?	?	-6.2%	?	?	?
CCCn1c2ccccc2c2cnn(CC(=O)Nc3ccccc3OC)c(=O)c21	23.1µM*	.	.	14.6µM*	-15.2%	.
O=C(c1cc(-c2ccncc2)nc2ccc(Cl)cc12)N1CCN(Cc2ccc3c(c2)OCO3)CC1	16.4µM*	-83.0*	?	23.1µM*	0.5%	-2.1%
CCOC(=O)/C=C1/SCC(=O)N1CCOc1cccc(Br)c1	-3.7%	-10.8	-2.3%	-6.5%	.	?
COc1ccc(C)cc1S(=O)(=O)N(CC(=O)Nc1cccc([N+](=O)[O-])c1)c1ccccc1	14.6µM*	-5.5	-4.4%	20.6µM*	8.0%	-3.3%
CC(=O)c1c(C)[nH]c(C(=O)COc2ccc3ccc(=O)oc3c2)c1C	?	-10.2	-2.0%	?	-7.9%	18.5%
CCc1c(C)nc2ncnn2c1N1CCCC(C(=O)NCCc2ccc(OC)cc2)C1 (configuration not stated)	?	-2.4	6.0%	?	?	4.2%
Cc1cc2ccccc2cc1C(=O)c1ccccc1	4.1%	42.5	?	-21.8%	.	?
CCN(CC)S(=O)(=O)c1ccc(Cl)c(NC(=O)COC(=O)c2c(C)noc2C)c1	?	21.8	3.3%	20.6µM*	?	5.4%
CC(C)[C@H]1COCCS(=O)(=O)N1Cc1cccc(Cl)c1	?	17.5	-5.5%	11.2µM*	-10.9%	8.5%
Cc1ccc(Cl)c(OCC(=O)Nc2cc(S(=O)(=O)N3CCOCC3)ccc2N2CCCC2)c1	16.4µM*	-58.6*	15.1%	-60.7%	5.2%	8.6%
SMILES	DT40 TDP1 CPT	IL1B secr inh	SW480 rereplic	DT40 TDP1 no CPT	BCR signal inh	MCF10A rerep
COC(=O)c1cc(S(=O)(=O)NCc2ccccc2)c[nH]1	-9.8%	-4.8	-18.8%	-8.7%	5.6%	-7.6%
COc1ccc(OC)c(C=NNC(=O)c2ccccc2NS(=O)(=O)c2cccs2)c1	-10.9%	0.0	-1.1%	-6.4%	-15.7%	-7.0%
Cc1c2cnn(-c3ccccc3)c(=O)c2c(C)n1CC(=O)NCc1ccccc1	?	.	.	-29.1%	.	.
CC(CCc1ccccc1)NC(=O)CCc1cn(C)c2ccccc12 (configuration not stated)	-1.3%	-77.5*	-9.1%	18.4µM*	-1.8%	6.1%
COC(=O)c1ccc(NC(=O)c2sc3nc(-c4ccccc4)cn3c2C)cc1	6.51µM*	-22.7	17.6%	2.59µM*	?	?
COc1ccc(NC(=O)c2cc3ccccc3cc2OC)cc1	29.1µM*	-15.3	12.4%	?	?	26.7%
COC[C@@H]1CCCN1[C@@H]1CS(=O)(=O)N[C@H]1COCc1ccccc1	-9.1%	15.0	.	-25.7%	.	.
CCOC(=O)c1c(C)oc2c1cc(NS(=O)(=O)c1ccc(C(=O)O)cc1)c1ccccc12	-8.9%	32.5	-24.5%	-29.9%	?	8.6%
C[C@@H]1CN([C@H](C)CO)S(=O)(=O)c2ccc(Br)cc2O[C@H]1CN(C)C(=O)Cc1ccccn1	11.1%	16.7	.	?	.	.
CC(=O)Oc1ccccc1Cn1c(C)c(C(=O)NCc2ccccc2C(F)(F)F)sc1=O	?	15.1	.	?	.	.
Cc1ccc2cc(C)c3nnc(SCC(=O)N4CCN(C(=O)c5ccco5)CC4)n3c2c1	-26.8%	-23.2	-0.8%	?	?	2.0%
O=c1nc(N/N=C/C=C/c2ccccc2)cn[nH]1	?	-2.2	?	8.2µM*	?	24.0%
Cc1ccc(-c2nc3ccc(Br)cn3c2Cc2cccc(Cl)c2)cc1	14.6µM*	58.8	.	9.2µM*	.	.
CCN(CC)C(=O)C1=C(C)Nc2nc3ccccc3n2C1c1cccc(OC)c1 (configuration not stated)	?	?	-1.9%	?	-24.0%	-0.7%
Cc1ccc(OCC(=O)N/N=C\c2cn(C)c3ccccc23)c([N+](=O)[O-])c1	?	16.0	?	14.6µM*	-10.5%	16.8%
Cc1cc(S(=O)(=O)Nc2ccc(C(=O)NCc3cccnc3)cc2)ccc1F	-14.4%	-0.3	-1.3%	-19.2%	0.9%	21.5%
CCCCNC(=O)C[C@@H]1C[C@@]2(C(=O)OCC)CCC=C2N(CCC2=CCCCC2)C1=O	18.4µM*	-23.5	.	?	.	.
Clc1cccc(-c2nc(NCc3cccnc3)c3ccccc3n2)c1	-5.4%	-58.4*	15.1%	-23.2%	?	?
COc1ccc(CNc2nc(-c3ccccc3)nc3ccccc23)cc1OC	-2.6%	-62.2*	-3.9%	?	?	29.3%

Source: PubChem
